RE007 growth inh: less growth of the S. pombe RE007 Vpr strain | Potency, µM (titrated, usually from 92.2 µM), for the others: top-dose activity change, negative = less growth, hits mostly inhibitors | S. pombe RE007 Vpr strain, BacTiter-Glo ATP luminescence, 24 h | 360,000 tested, 0.21% active; active = well fitted falling curve with a large enough effect; inconclusive = small, poorly fitted or top-dose-only effect; inactive = no such curve, though single readings can be large or run the other way; note: potency is the fitted concentration of half-maximal effect; nearly all actives have a fitted effect of over 50% in size
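Fission yeast strain RE007, carrying one chromosomally integrated HIV-1 vpr copy, was seeded at OD 0.01 in PMG+AL medium with 23 nL pinned compound. After 24 h at 30 °C and 99% humidity, viability was read by BacTiter-Glo luminescence.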
Sm TGR block: blocks Schistosoma mansoni thioredoxin glutathione reductase; Q962Y6; purified TGR, DTNB reduction, TNB absorbance 405 nm; Potency, µM (top dose mostly 114 µM), without a hit: top-dose activity change, negative = inhibition, hits mostly inhibitors; 360,000 tested, 3% active; AID 485364; note: potency is the fitted concentration of half-maximal effect; nearly all actives have a fitted effect of over 60% in size
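First, TGR (20 nM dispensed) and NADPH were mixed with compound. Second, a 15 min room-temperature incubation followed. Third, further NADPH and then DTNB were added to start the reaction. Finally, TNB absorbance was monitored kinetically.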
TbPYK inhibitor: T. brucei pyruvate kinase inhibition. Q57TT1. TbPYK enzyme, Kinase-Glo Plus ATP luminescence, 45 min. Potency, µM (doses to about 76.8 µM), for the others: at the highest dose activity, negative = inhibition, actives largely listed as inhibitors. 410,000 tested, 0.12% active. AID 624173; note: potency is the fitted concentration of half-maximal effect; nearly all actives have a fitted effect of over 50% in size
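T. brucei PYK with substrate was exposed to pin-transferred compounds across a concentration series, then started with 130 uM ADP (final). After 45 min at room temperature, Kinase-Glo Plus luminescence was read, normalized and curve-fitted.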
FMDV antiviral: foot and mouth disease virus antiviral activity. 410,000 tested, 1.2% active. Potency, µM (highest dose often 57.9 µM), for the others: at the highest dose activity change, negative = inhibition, hits mostly inhibitors. FMDV antiviral cell-based qHTS. AID 1159524; calls by dose curve; tested in HEK293T cells; note: read-out not given here; potency is the fitted concentration of half-maximal effect; nearly all actives have a fitted effect of over 45% in size
Giardia FBPA inh: blocks Giardia fructose-bisphosphate aldolase activity; purified Giardia FBPA; Potency, µM (doses to about 59.6 µM), without a hit: at the top dose activity, negative = inhibition, most hits filed as inhibitors; 290,000 tested, 0.71% active; AID 2451; note: potency is the fitted concentration of half-maximal effect; nearly all actives have a fitted effect of over 55% in size
Target sequence (A8B2U2 whole entry, looked up): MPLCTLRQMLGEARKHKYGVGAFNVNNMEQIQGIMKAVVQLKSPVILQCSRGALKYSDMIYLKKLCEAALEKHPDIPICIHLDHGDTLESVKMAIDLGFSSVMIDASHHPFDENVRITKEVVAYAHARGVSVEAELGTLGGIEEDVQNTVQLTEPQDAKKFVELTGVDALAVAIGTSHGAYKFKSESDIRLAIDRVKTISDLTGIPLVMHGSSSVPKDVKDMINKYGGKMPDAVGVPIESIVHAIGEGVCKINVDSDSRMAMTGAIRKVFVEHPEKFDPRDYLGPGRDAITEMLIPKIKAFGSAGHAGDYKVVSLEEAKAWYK
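40 nM FBPA preincubated 10 min at RT with compound (up to 57.5 uM final), then substrate plus GAPDH/TPI/NAD/arsenate coupling and diaphorase/resazurin added. Fluorescence read after 20 min at RT, 525/598 nm.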
HCMV antiviral: blocks human cytomegalovirus replication | 410,000 tested, 4.5% active | HFF cells, HCMV-luciferase reporter, 72 h; hits give low values | activity change, negative = inhibition, % at 57.5 µM; in the data active = activity change below about -60%; inconclusive = no clear call, values can overlap the other calls; inactive = above about -39%
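Compounds were evaluated in HFFs infected with an HCMV luciferase reporter virus (MOI 1 PFU/cell). Luciferase in lysates collected 72 h post infection served as the replication measure.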
An asterisk follows results filed as active; ? = inconclusive; / = no result shown; [ ] = remark or other dose. The list is not random: actives were taken first. Their share in the collection is about 7.7%. Unless noted, calls come from the whole dose curve; as a rule, active = well fitted curve in the direction sought with a large enough effect; inconclusive = small, poorly fitted or top-dose-only effect, or another doubt; inactive = no such curve, though single readings can be large; an effect the other way counts as inactive or inconclusive. % is set by controls: 0 for no effect and ±100 for the full control effect.

SMILES	RE007 growth inh	Sm TGR block	TbPYK inhibitor	FMDV antiviral	Giardia FBPA inh	HCMV antiviral
COc1ccc(CCNC(=O)C(=O)NCC(c2ccco2)S(=O)(=O)c2ccccc2)cc1OC (centres undefined)	/	13µM*	0%	?	/	42
c1ccc(-c2nc(-c3cccc4ccccc34)c(NC3CCCCC3)o2)cc1	/	/	/	/	2%	/
COc1ccc(CCNc2nc3c(c(=O)n(C)c(=O)n3C)n2Cc2ccc(F)cc2)cc1OC	/	3%	-5%	16µM*	/	-90*
COc1ccccc1CCNC(=O)C(=O)NCC(c1cccs1)S(=O)(=O)c1ccc(F)cc1 (centres undefined)	/	-1%	-3%	?	/	-18
Cc1ccc(-n2c(=O)c3cccnc3n2CC(=O)Nc2cccc(C)c2C)cc1	/	1%	-2%	-13%	/	-63*
CCn1c(=O)n(CC)c2cc(S(=O)(=O)N3CCc4ccccc43)ccc21	9%	2%	7%	/	?	-92*
O=C(N/N=C/c1cc(Cl)ccc1O)C(=O)Nc1ccccc1OC(F)(F)C(F)F	-25%	0%	-2%	-25%	2%	-88*
O=C(Nc1ccc(OC(F)(F)F)cc1)C1CCN(S(=O)(=O)c2cccs2)CC1	/	2%	2%	?	/	-88*
CCOc1ccccc1C(=O)N/N=C/c1coc2ccc(Cl)cc2c1=O	-7%	5%	0%	-3%	/	-74*
Cc1ccc(-n2nc(-c3cccnc3)cc2C(=O)N2CCOCC2)c(C)c1	12%	-6%	1%	0%	-17%	-2
Cc1ccc(NC(=O)CSc2nnc(CSc3nc(C)cc(C)n3)n2Cc2ccco2)c(C)c1	-15%	50µM*	-10%	13%	15%	58
CCCC(=O)OCc1cnc(C)c2oc(=O)c(C(=O)Nc3ccccc3)cc12	/	0%	-1%	-11%	/	5
CCCCN(CC)CCOc1cccc2ccccc12	/	/	/	40µM*	/	/
CCCCCCSc1nc(O)c(C2OC(=O)c3c2ccc(OC)c3OC)c(=O)n1-c1ccccc1 (centres undefined)	-9%	13µM*	-20%	?	30%	-16
c1ccc(C2=Nc3ccccc3OC2)cc1	?	50µM*	-3%	31%	-9%	-5
Cc1cc(C(=O)Nn2c(-c3ccc(Br)cc3)nc3ccccc3c2=O)ccc1[N+](=O)[O-]	0%	-8%	6%	?	8%	-75*
O=[N+]([O-])c1ccn(-c2nc(-c3ccccc3)cc(C(F)(F)F)n2)n1	5%	-11%	1%	0%	-4%	-15
Cc1ccc(CCNC(=O)c2cc3cc(S(=O)(=O)N4CCCCC4)ccc3n2C)cc1	/	-2%	-8%	?	/	-13
COC(=O)N/N=C\c1c(C)nn(-c2ccccc2)c1Cl	18%	0%	-1%	48%	1%	2
O=C(Nc1ccc(Cl)cc1)OCC12COCN1COC2	/	/	/	/	/	5
COC(=O)C1=C[C@@H](C(=O)OC)C2C3=C(C(=O)[C@]2(CC(C)C)NC(=O)c2ccccc2)[C@H](C)n2c(=O)n(-c4ccccc4)c(=O)n2[C@@H]3C1 (some centres undefined)	/	/	/	/	-2%	/
Cc1cccc(-c2nc(CSCC(=O)N3CCN(c4ccccc4)CC3)c(C)o2)c1	/	3%	3%	?	/	-23
CN(Cc1ccccc1)C(C(=O)NC1CCCCC1)c1ccc(Cl)cc1 (centres undefined)	/	8%	3%	11%	/	-1
Cc1cccc(Nc2c3c(nc4nncn24)CCC3)c1C	/	40µM*	3%	-24%	/	?
Cc1ccc(CNC(=O)C(=O)NCC(c2cccs2)S(=O)(=O)c2cccs2)cc1 (centres undefined)	/	22µM*	1%	-28%	/	1
SMILES	RE007 growth inh	Sm TGR block	TbPYK inhibitor	FMDV antiviral	Giardia FBPA inh	HCMV antiviral
Nc1nnc(-c2ccc([N+](=O)[O-])o2)s1	14%	/	11%	-8%	/	-18
Cc1nn(C)c(C)c1NC(=O)CCl	5%	/	-1%	-7%	-28%	-70*
COc1cc2c(cc1OC)C1[C@H]3C(=CC[C@H]1OC2O)CCN3C (some centres undefined)	-9%	/	3%	-4%	/	-103*
Cc1ccc2c(=O)cc(C(=O)Nc3c(C(=O)c4ccccc4)oc4ccccc34)oc2c1	/	4%	2%	0%	/	20
CC1Cc2ccccc2N1Cc1cc(=O)n2ccsc2n1 (centres undefined)	-4%	22µM*	-20%	3%	?	32
CC(C)(C)c1ccc(N2C[C@@H](COc3ccc(C(=O)O)cc3)CC2=O)cc1	/	/	/	/	6%	/
O=C(c1ccncc1)N1CCC2(CCC(CNC(=O)C3(N4CCOCC4)CCCCC3)O2)CC1 (centres undefined)	/	/	/	-4%	/	/
C[C@@H]1CN([C@H](C)CO)C(=O)CCCn2nncc2CO[C@@H]1CN(C)C(=O)Nc1ccccc1	/	/	/	/	/	-9
CCNc1ncc2nc(-c3cc(F)cc(F)c3)c(=O)n(CCC#N)c2n1	/	/	/	-10%	3%	/
Cc1ccc(NC(=S)Nc2cccc3cnccc23)cc1	-13%	45µM*	-18%	13%	?	31
O=C(NCc1cccs1)[C@@H]1CSC2c3ccccc3C(=O)N21 (some centres undefined)	-13%	18%	-6%	-5%	-3%	-18
Cc1nc2c(-c3ccc(Cl)cc3)c(C)[nH]n2c(=O)c1Cc1ccccc1	1%	6%	-4%	-29%	-10%	-99*
Cc1ccc(Cl)cc1NC(=O)Cn1nc2c(cc1=O)CC(C)CC2 (centres undefined)	/	48%	-5%	-15%	/	-32
Cc1cc(Nc2cccc(Cl)c2)nc(NCc2ccccc2)n1	5%	5%	4%	?	-2%	-77*
CN1C(=O)/C(=C\c2ccccc2F)Sc2ccc(C(=O)NC3CCN(Cc4ccccc4)CC3)cc21	-12%	-6%	-18%	?	1%	-71*
COCCn1c(=O)c(-c2ccc(OC)cc2)nc2cnc(Oc3ccc(OC)cc3)nc21	/	/	0%	-1%	-1%	/
COc1ccc(N2C(=O)/C(=C/c3ccc(C)o3)C(=O)NC2=S)cc1	14%	1.3µM*	?	?	?	34
CCC(C)(C)n1nnnc1C(c1cc2cc(C)cc(C)c2[nH]c1=O)N1CCCC1 (centres undefined)	18%	22µM*	-6%	18%	-15%	-5
Cc1cc(C2=NNC(=NC3CCCCC3)SC2)c(C)n1-c1c(C)n(C)n(-c2ccccc2)c1=O	-21%	-1%	-3%	-1%	-6%	-22

Screens deposited in PubChem BioAssay by National Center for Advancing Translational Sciences (NCATS).
